Test results as given in publication PMC7826789 (International Journal of Molecular Sciences, 2021).

What follows are compounds tested on HIPK4. Details: Compound Concentration (nM):1000.
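Note: KINOMEscan scanMAX binding as percent activity remaining versus control; lower means stronger binding.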

Compared with O=C1Nc2ccc(C(=O)c3ccco3)cc2C1=Cc1cc(Cl)c(O)c(Cl)c1 [GW406108X], CC(C)COC(=O)c1ccc2c(c1)/C(=C/Nc1ccc(S(N)(=O)=O)cc1)C(=O)N2 [GW416981X] is higher in “Percent Control” value: 59% for the first, 100% for the second.

First: Cl.O=S1CCN(Cc2ccc(-c3ccc4ncnc(Nc5ccc(OCc6ccccc6)c(F)c5)c4c3)o2)CC1 [GW576924A]
Second: Cl.O=C(Nc1ccc(Oc2ccc3[nH]c(NC(=O)c4ccccc4)nc3c2)cc1)Nc1cc(C(F)(F)F)ccc1F [GW709042A]
The “Percent Control” value of the first is higher: 100% for the first, 13% for the second.

First: CCn1c(-c2nonc2N)nc2c(C#CC(C)(C)O)nc(OCCNC)cc21.Cl [GSK949675]
Second: COc1cc(C=NNc2ncnc3c2cnn3-c2ccccc2)ccc1O [GW513184X]
The “Percent Control” value of the first is higher: 100% for the first, 67% for the second.

First: Nc1ncnc2occ(-c3ccc(NC(=O)Nc4cc(C(F)(F)F)ccc4F)cc3)c12 [GW770249X]
Second: C/C(Nc1ccc(S(N)(=O)=O)cc1)=C1/C(=O)Nc2ccccc21 [GW335962X]
The “Percent Control” value of the first is lower: 0% for the first, 84% for the second.

Compared with NS(=O)(=O)c1ccc(N/N=C2\C(=O)Nc3ccc(C(=O)NCc4ccncc4)cc32)cc1 [GW300657X], NS(=O)(=O)c1ccc(N/N=C2\C(=O)Nc3ccc(Cl)cc32)cc1 [GW280670X] is higher in “Percent Control” value: 81% for the first, 100% for the second.

Going from C[C@@H](Oc1cc(-n2cnc3ccc(OC4CCN(C)CC4)cc32)sc1C(N)=O)c1ccccc1Cl [GSK579289A] to CCc1ccc(Oc2nccc(-c3c(-c4ccc(F)cc4)ncn3C3CCNCC3)n2)cc1 [SB-242719], the “Percent Control” value rises from 15% to 100%.

First: COc1ccc2[nH]c3c4[nH]c5ccc(OC)cc5c4c4c(c3c2c1)C(=O)NC4=O [GW296115X]
Second: CN1CCN(C(=O)c2ccc(NC(=O)Nc3ccc(N(C)c4ccnc(Nc5ccc(CS(C)(=O)=O)cc5)n4)cc3)cc2)CC1.Cl [GW830263A]
The “Percent Control” value of the first is lower: 70% for the first, 74% for the second.

Each compound was assayed on T1, HPK1. Details: Compound Concentration (nM):1000.
T1 construct: gene MAP4K1

Going from COc1ccc2c(-c3ccnc(Nc4cccc(OC(F)(F)F)c4)n3)cnn2n1 [GW810372X] to COc1cccc(-n2ncc3c(N/N=C/c4ccncc4)ncnc32)c1 [GW784752X], the “Percent Control” value rises from 83% to 100%.

Compared with CCS(=O)(=O)c1ccc(OC)c(Nc2ncc(-c3cccc(OC)c3)o2)c1 [GW580509X], CCS(=O)(=O)c1ccc(OC)c(Nc2ncc(-c3cccc(F)c3)o2)c1 [GW621970X] is higher in “Percent Control” value: 88% for the first, 100% for the second.

Going from CC1=C(C(=O)Nc2ccc3[nH]ncc3c2)C(c2ccc3ccccc3c2)CC(=O)N1 (stereo not drawn) [GSK270822A] to CC1=C(C(=O)Nc2ccc3[nH]ncc3c2)C(c2ccc(Cl)c(Cl)c2)CC(=O)N1 (stereo not drawn) [GSK299115A], the “Percent Control” value rises from 87% to 100%.

Going from COc1cccc(-c2c[nH]c3c(N/N=C/c4ccncc4)ncnc23)c1 [GW814408X] to COc1cc(C=NNc2ncnc3c2cnn3-c2ccccc2)ccc1O [GW513184X], the “Percent Control” value rises from 70% to 100%.

Compared with Cl.O=C(Nc1ccc(Oc2ccc3[nH]c(NC(=O)c4ccco4)nc3c2)cc1)Nc1cc(C(F)(F)F)ccc1F [GW683134A], Cl.O=C(Nc1ccc(Oc2ccc3[nH]c(NC(=O)c4ccccc4)nc3c2)cc1)Nc1cc(C(F)(F)F)ccc1F [GW709042A] is higher in “Percent Control” value: 44% for the first, 75% for the second.

Going from COC(=O)Nc1nc2ccc(Oc3ccc(NC(=O)Nc4cc(C(F)(F)F)ccc4F)cc3)cc2s1.Cl [GW693917A] to Nc1ncnc2occ(-c3ccc(NC(=O)Nc4cc(C(F)(F)F)ccc4F)cc3)c12 [GW770249X], the “Percent Control” value falls from 51% to 16%.

Compared with COc1cc(N2CCN(C(C)C)CC2)ccc1Nc1nc(Nc2ccc(F)cc2C(=O)NC[C@@H](O)CO)c2cc[nH]c2n1 [GSK1392956A], COc1cc(C)c(N(C)C(=O)CN(C)C)cc1Nc1nc(Nc2cccc(F)c2C(N)=O)c2cc[nH]c2n1 [GSK2219385] is higher in “Percent Control” value: 86% for the first, 100% for the second.

Compared with COc1cc2ncn(-c3cc(O[C@H](C)c4ccccc4Cl)c(C(N)=O)s3)c2cc1OC [GSK237701A], C[C@@H](Oc1cc(-n2cnc3ccc(OC4CCN(C)CC4)cc32)sc1C(N)=O)c1ccccc1Cl [GSK579289A] is higher in “Percent Control” value: 26% for the first, 58% for the second.

Compared with Cl.c1ccc(Cc2nc3ccc(Nc4ncnc5ccccc45)cc3[nH]2)cc1 [GR269666A], CN(C)c1cc2c(Nc3ccc4c(cnn4Cc4ccccc4)c3)ncnc2cn1 [GW282974X] is higher in “Percent Control” value: 98% for the first, 100% for the second.

Compared with NS(=O)(=O)c1ccc(N/N=C2\C(=O)Nc3ccc(C(=O)NCCc4c[nH]cn4)cc32)cc1 [GW300660X], NS(=O)(=O)c1ccc(N/N=C2\C(=O)Nc3ccc(C(=O)NCc4ccncc4)cc32)cc1 [GW300657X] is lower in “Percent Control” value: 74% for the first, 70% for the second.

First: CN(C)CCNC(=O)Nc1ccc(N(C)c2ccnc(Nc3ccc(CS(C)(=O)=O)cc3)n2)cc1.Cl [GW830900A]
Second: CN1CCN(C(=O)c2ccc(NC(=O)Nc3ccc(N(C)c4ccnc(Nc5ccc(CS(C)(=O)=O)cc5)n4)cc3)cc2)CC1.Cl [GW830263A]
The “Percent Control” value of the first is higher: 30% for the first, 2.6% for the second.

First: COc1cc(/C=N/Nc2ncnc3[nH]ncc23)ccc1O [GW578748X]
Second: COc1cc2ncnc(Nc3ccc4c(cnn4Cc4ccccc4)c3)c2cc1OC.Cl [GW282449A]
The “Percent Control” value of the first is lower: 80% for the first, 100% for the second.

Going from COc1ccc2cc(-c3c(-c4ccncc4)nc(-c4ccc(S(C)(=O)=O)cc4C)n3C)ccc2c1 [SB-633825] to CCc1ccc(Oc2nccc(-c3c(-c4ccc(F)cc4)ncn3C3CCNCC3)n2)cc1 [SB-242719], the “Percent Control” value falls from 85% to 54%.

Going from COc1ccc(COc2ccc(Cc3cnc(N)nc3N)cc2OC)cc1 [GW632580X] to COc1ccccc1-c1cc(/C=C2\C(=O)Nc3ncc(Br)cc32)cc(Br)c1O [GW442130X], the “Percent Control” value falls from 100% to 99%.

First: Cc1cc(O)cc(C)c1/C=C/c1cncc(C(N)=O)c1 [GW435821X]
Second: O=C1Nc2ccc(C(=O)c3ccco3)cc2C1=Cc1cc(Cl)c(O)c(Cl)c1 [GW406108X]
The “Percent Control” value of the first is higher: 100% for the first, 96% for the second.

Going from NS(=O)(=O)c1ccc(N/N=C2\C(=O)Nc3ccc(-c4cnco4)cc32)cc1 [GW276655] to NS(=O)(=O)c1ccc(N/N=C2\C(=O)Nc3ccc(Cl)cc32)cc1 [GW280670X], the “Percent Control” value falls from 100% to 88%.

Compared with O=C(Nc1n[nH]c2nc(-c3ccc(O)cc3)c(Br)cc12)C1CC1 [SB-725317], C/C(Nc1ccc(S(N)(=O)=O)cc1)=C1/C(=O)Nc2ccccc21 [GW335962X] is higher in “Percent Control” value: 86% for the first, 100% for the second.

Compared with NS(=O)(=O)c1ccc(Nc2ncc(-c3ccccc3)o2)cc1 [GW572399X], CC(C)COC(=O)c1ccc2c(c1)/C(=C/Nc1ccc(S(N)(=O)=O)cc1)C(=O)N2 [GW416981X] is lower in “Percent Control” value: 100% for the first, 48% for the second.

First: Cl.O=C(O[C@H]1CN[C@H](C#Cc2cc3ncnc(Nc4ccc5c(cnn5Cc5ccccc5)c4)c3s2)C1)N1CCOCC1 [GSK200398A]
Second: Cl.O=S1CCN(Cc2ccc(-c3ccc4ncnc(Nc5ccc(OCc6ccccc6)c(F)c5)c4c3)o2)CC1 [GW576924A]
The “Percent Control” value of the first is higher: 100% for the first, 95% for the second.

First: CCn1c(-c2nonc2N)nc2c(C#CC(C)(C)O)nc(OCCNC)cc21.Cl [GSK949675]
Second: COc1ccc2[nH]c3c4[nH]c5ccc(OC)cc5c4c4c(c3c2c1)C(=O)NC4=O [GW296115X]
The “Percent Control” value of the first is higher: 100% for the first, 90% for the second.
